The values below come from PubChem BioAssay.

Assay [1] can be described thus: compounds binding Alexa647 anti-His antibody – biochemical, small-molecule microarray, 635 nm fluorescence, artefact control for SMM control protein annotation, primary screen (AID 1128).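 Further: score merges feature fluorescence with signal-to-noise for each printed compound spot.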 Conditions: higher = more signal.
The test system of assay [2] is Human papillomavirus type 1a E7 protein (residues 1-88). As to the kind of experiment: HPV1a E7 small-molecule binders, primary screen, biochemical, small-molecule microarray, residues 1-88, 635 nm (AID 1129). As to conditions: small-molecule microarray binding, fluorescence 635 nm; higher = more signal.
In assay [3] the target is Focal adhesion kinase 1 (Homo sapiens) (UniProt Q05397). The assay can be described thus: PTK2 protein binding on printed compound slides – biochemical, small-molecule microarray, 635/667 nm fluorescence, BSA, DTT, primary screen (AID 1130).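 Further: composite of spot emission at 667 nm and signal to noise over triplicate slides.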 Conditions: 635 nm fluorescence, higher = more signal.
Chain of Focal adhesion kinase 1 (Homo sapiens) (Q05397 whole entry, looked up): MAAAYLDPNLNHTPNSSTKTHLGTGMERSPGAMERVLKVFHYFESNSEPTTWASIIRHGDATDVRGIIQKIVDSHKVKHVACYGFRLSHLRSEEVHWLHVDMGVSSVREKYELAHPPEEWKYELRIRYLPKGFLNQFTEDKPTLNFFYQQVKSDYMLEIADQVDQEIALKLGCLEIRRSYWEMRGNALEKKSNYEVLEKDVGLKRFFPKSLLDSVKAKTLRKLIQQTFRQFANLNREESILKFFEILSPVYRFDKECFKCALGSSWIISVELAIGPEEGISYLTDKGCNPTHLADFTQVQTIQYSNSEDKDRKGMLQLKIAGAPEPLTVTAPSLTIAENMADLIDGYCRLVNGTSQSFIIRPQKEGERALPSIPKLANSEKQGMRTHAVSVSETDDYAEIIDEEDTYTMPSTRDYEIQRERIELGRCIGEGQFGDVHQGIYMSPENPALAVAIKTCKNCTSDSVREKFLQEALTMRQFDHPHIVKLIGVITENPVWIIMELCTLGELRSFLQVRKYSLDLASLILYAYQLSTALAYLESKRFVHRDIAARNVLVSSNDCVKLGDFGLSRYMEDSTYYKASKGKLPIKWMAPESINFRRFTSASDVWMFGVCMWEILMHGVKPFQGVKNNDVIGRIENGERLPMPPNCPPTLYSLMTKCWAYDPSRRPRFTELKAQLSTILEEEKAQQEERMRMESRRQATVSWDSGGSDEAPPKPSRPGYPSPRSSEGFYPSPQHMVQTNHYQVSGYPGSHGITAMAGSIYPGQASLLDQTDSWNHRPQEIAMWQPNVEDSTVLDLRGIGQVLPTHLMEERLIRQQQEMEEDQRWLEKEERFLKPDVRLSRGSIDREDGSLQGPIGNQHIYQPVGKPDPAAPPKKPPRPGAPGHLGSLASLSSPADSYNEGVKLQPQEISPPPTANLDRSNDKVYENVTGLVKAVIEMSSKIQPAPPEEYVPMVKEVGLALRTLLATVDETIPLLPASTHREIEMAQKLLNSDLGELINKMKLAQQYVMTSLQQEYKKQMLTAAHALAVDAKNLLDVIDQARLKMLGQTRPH
The subject of assay [4] is Fibrinogen (Alexa647-labelled). The assay can be described thus: Alexa647-fibrinogen binding to printed small molecules – biochemical, small-molecule microarray, 635/667 nm fluorescence, artefact control for SMM control-protein annotation, profiling panel (AID 1131).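 Further: z-score merges 667 nm fluorescence with per-spot signal-to-noise over triplicate slides.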 Conditions: fibrinogen-A647 binding fluorescence, higher = more signal.
For assay [5], the target named is Follistatin (Homo sapiens) (UniProt P19883). The assay can be described thus: FST protein binding to printed compounds – biochemical, small-molecule microarray, 635/667 nm fluorescence, primary screen (AID 1132). As to conditions: 635 nm fluorescence, higher = more signal.
Chain of Follistatin (Homo sapiens) (P19883 whole entry, looked up): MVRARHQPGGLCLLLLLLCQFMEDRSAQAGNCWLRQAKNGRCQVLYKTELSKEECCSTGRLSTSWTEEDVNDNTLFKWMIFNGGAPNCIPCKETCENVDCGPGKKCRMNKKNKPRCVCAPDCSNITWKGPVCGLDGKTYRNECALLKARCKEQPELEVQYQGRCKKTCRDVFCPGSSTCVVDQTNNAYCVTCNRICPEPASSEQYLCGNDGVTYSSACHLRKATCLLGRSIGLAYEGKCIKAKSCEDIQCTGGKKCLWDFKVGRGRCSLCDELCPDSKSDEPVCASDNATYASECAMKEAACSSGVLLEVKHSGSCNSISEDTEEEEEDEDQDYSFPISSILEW
Assay [6] has as its target Fibroblast growth factor 2 (Homo sapiens) (UniProt P09038). As to the kind of experiment: basic fibroblast growth factor binding to printed compounds – biochemical, small-molecule microarray, 635/667 nm fluorescence, primary screen (AID 1133). As to conditions: FGF2, fluorescence 635/667, higher = more signal.
Assay [7] in a line: JC-1 mitochondrial potential readout, lung cancer cells – cell-based, A549, JC-1 fluorescence, basal, 24 h, 100 nL, profiling panel (AID 1138).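 Further: A549 lung adenocarcinoma cells under basal conditions with no added stimulus; test concentration not given here.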 As to conditions: higher = more signal.
For another assay, the system named is Lefty1. As to the kind of experiment: Lefty1 protein binding to printed compounds – biochemical, small-molecule microarray, 635/667 nm fluorescence, primary screen (AID 1139). As to conditions: fluorescence 635/667, higher = more signal.
Assay [8] has as its system wheat germ agglutinin (Triticum aestivum), Alexa647-labelled. The assay can be described thus: Alexa647-WGA lectin binding to printed small molecules – biochemical, small-molecule microarray, 635/667 nm fluorescence, artefact control for SMM control-protein annotation, profiling panel (AID 1140).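 Further: score merges 667 nm feature emission with signal to noise over triplicate slides.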 As to conditions: WGA-A647 binding, 635 nm fluorescence, higher = more signal.

In assay [9] the target is Luciferin 4-monooxygenase (Photinus pyralis) (UniProt P08659). As to the kind of experiment: inhibition of purified Photinus pyralis luciferase – biochemical, luminescence, purified enzyme, 2006 set, primary screen (AID 1141).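 Further: cell-free assay with purified firefly luciferase at 100 ng per well in PBS; test concentration not given here.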 Conditions: purified firefly luciferase, SteadyGlo luminescence, 30 min; higher = more signal, called active from +8 up or from −8 down.
Chain of Luciferin 4-monooxygenase (Photinus pyralis) (P08659 whole entry, looked up): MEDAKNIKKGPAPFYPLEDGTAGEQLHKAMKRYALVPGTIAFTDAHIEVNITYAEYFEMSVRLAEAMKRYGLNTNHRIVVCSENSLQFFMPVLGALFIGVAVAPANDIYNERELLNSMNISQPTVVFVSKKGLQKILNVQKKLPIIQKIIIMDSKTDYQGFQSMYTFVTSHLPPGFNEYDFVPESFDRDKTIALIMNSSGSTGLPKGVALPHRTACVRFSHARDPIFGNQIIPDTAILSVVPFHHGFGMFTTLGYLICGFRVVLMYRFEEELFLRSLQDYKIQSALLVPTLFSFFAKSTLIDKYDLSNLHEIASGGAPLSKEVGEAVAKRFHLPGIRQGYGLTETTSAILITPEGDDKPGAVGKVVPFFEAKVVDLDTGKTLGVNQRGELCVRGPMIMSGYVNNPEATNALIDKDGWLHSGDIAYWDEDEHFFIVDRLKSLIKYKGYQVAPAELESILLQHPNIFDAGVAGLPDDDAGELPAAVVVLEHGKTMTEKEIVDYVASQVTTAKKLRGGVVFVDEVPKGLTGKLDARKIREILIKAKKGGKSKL
The subject of assay [10] is Wnt5a (protein binding on small-molecule microarray). The assay can be described thus: small molecules binding Wnt5a protein – biophysical, small-molecule microarray, 635/667 nm fluorescence, primary screen (AID 1142).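 Further: fluorescence read at 667 nm with signal to noise per printed feature.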 As to conditions: 635 nm fluorescence, higher = more signal.
Assay [11] is described as follows: ATP-based viability of Huh7 replicon cells – cell-based, CellTiter-Glo luminescence, basal, 48 h, cytotoxicity control for HCV replication inhibitor project, primary screen (AID 1143).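 Further: Huh7 hepatoma cells carrying a hepatitis C replication reporter with no stimulus; test concentration not given here.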 As to conditions: higher = more signal, called active from +8 up or from −8 down.
Assay [12] can be described thus: Pseudomonas biofilm growth suppression – PAO1 strain, BacTiter-Glo luminescence, LB-PBS, primary screen (AID 1144). As to conditions: P. aeruginosa PAO1 biofilm, 12 h, higher = more signal.
Assay [13] is described as follows: basal CRE-LacZ reporter activity in PC12 – cell-based, unstimulated, primary screen (AID 1145). Conditions: no forskolin, luminescence, 4.5 h, higher = more signal, called active from +8 up or from −8 down.
The nature of assay [14]: forskolin-driven CRE-LacZ activity in PC12 – cell-based, CRE-LacZ reporter, forskolin-stimulated, primary screen (AID 1146).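 Further: PC12 cells with 6xCRE LacZ reporter stimulated by forskolin 10 µM; beta-galactosidase reporter signal reflecting CREB driven transcription.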 Conditions: luminescence, 4.5 h, higher = more signal, called active from +8 up or from −8 down.
Assay [15] has as its target Streptavidin (Streptomyces avidinii) (UniProt P22629). The assay can be described thus: compounds binding control protein streptavidin – biophysical, small-molecule microarray, 635/667 nm fluorescence, artefact control for SMM compound annotation, primary screen (AID 1147).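 Further: signal reflects streptavidin binding to arrayed compounds as a control protein.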 As to conditions: higher = more signal.
Assay [16] is described as follows: probe aInhba binding on compound microarray – biochemical, small-molecule microarray, 635/667 nm fluorescence, primary screen (AID 1148).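 Further: score merges 667nm spot fluorescence with signal-to-noise for antibody binding to printed compounds.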 As to conditions: higher = more signal.
For assay [17], the target named is Torsin-1A (Homo sapiens) (UniProt O14656). The assay can be described thus: TOR1A wild-type binding on microarray – cell lysate, small-molecule microarray, lysate, 635/667 nm, primary screen (AID 1149). As to conditions: COS7 hTOR1A-WT lysate, 635 nm fluorescence, higher = more signal.
Chain of Torsin-1A (Homo sapiens) (O14656 whole entry, looked up): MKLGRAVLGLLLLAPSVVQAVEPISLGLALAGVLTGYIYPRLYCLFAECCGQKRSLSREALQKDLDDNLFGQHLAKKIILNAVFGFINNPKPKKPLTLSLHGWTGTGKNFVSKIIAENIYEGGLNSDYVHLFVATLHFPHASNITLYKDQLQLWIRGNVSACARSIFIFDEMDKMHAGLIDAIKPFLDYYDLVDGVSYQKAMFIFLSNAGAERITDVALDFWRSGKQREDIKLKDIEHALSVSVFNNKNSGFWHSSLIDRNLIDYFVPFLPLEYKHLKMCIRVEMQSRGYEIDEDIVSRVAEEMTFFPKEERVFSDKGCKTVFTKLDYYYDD
The target is the same in assay [18]. The assay can be described thus: torsin A mutant lysate binding on microarrays – cell lysate, small-molecule microarray, COS7 lysate, 635/667 nm fluorescence, primary screen (AID 1150).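 Further: score pools 667 nm emission and signal to noise measuring lysate protein binding.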 As to conditions: COS7 hTOR1A mutant lysate, 635 nm fluorescence, higher = more signal.
The subject of assay [19] is Sonic hedgehog protein (Shh). As to the kind of experiment: Sonic hedgehog microarray binding compounds – biochemical, small-molecule microarray, 635/667 nm fluorescence, primary screen (AID 1151).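 Further: Shh protein binding to compounds spotted on small-molecule microarray slides; score combines spot fluorescence intensity with signal-to-noise across triplicate slides.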 As to conditions: 635 nm fluorescence, higher = more signal.

Activity calls are given as the source filed them. Unless noted, how the calls were made is not given here.

Chain of Fibroblast growth factor 2 (Homo sapiens) (P09038 whole entry, looked up): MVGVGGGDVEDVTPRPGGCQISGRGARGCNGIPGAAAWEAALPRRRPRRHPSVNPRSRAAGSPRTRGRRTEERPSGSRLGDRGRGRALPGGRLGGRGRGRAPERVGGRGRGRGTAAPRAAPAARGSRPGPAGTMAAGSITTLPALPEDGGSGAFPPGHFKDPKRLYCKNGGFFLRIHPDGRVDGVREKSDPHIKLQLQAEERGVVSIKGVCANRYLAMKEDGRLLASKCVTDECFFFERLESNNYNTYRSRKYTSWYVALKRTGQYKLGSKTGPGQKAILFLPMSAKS
Chain of Streptavidin (Streptomyces avidinii) (P22629 whole entry, looked up): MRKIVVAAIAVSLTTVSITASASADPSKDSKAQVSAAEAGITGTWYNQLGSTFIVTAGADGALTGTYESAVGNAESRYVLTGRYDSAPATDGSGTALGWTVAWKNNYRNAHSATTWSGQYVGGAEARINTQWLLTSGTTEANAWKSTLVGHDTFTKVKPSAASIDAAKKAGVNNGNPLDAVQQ

Turning to `COC(=O)[C@@]1(Cc2ccccc2)[C@H]2c3cc(C(=O)N4CCCC4)n(C[C@H](O)CO)c3C[C@H]2CN1C(=O)c1ccccc1`, the composite z-score in [1] was 1.39; in [2], 0.926; in assay [3] it was 1.62; in [4], -0.455; in assay [5] it was -0.326; in assay [6] it was -0.978. Also, the composite z-score in the assay on Lefty1 is -0.554; in assay [8], 1.18; in assay [10] it was -0.303; in assay [15], 1.29; in assay [16], 0.163; with Torsin-1A (Homo sapiens) [17] it was 0.677. In addition, the composite z-score with Torsin-1A (Homo sapiens) [18] worked out at 1.4; in [19] it was 0.139. Besides, the z-score is 0.577 in assay [7]; 1.22 (inactive) in [9]; 0.0728 (inactive) in [11]; -0.367 (inactive) in [12]; 0.39 (inactive) in assay [13]; 0.881 (inactive) in [14].
In the case of `CC=CC(O)C1C=CC2C(=O)N(c3ccccc3)C(=O)C2N1Nc1ccccc1` (stereo not given), the composite z-score in assay [1] is 2.25; in [2], 1.25; in assay [3] it was 0.981; in assay [4], 0.915; in assay [5] it was 1.2; in assay [6], 0.915. For the same compound, the composite z-score with Lefty1 was 0.493; in assay [8], 1.15; in assay [10] it was 0.859; in assay [15], 1; in assay [16] it was 0.337; with Torsin-1A (Homo sapiens) [17], 0.358. For the same compound, the composite z-score with Torsin-1A (Homo sapiens) [18] amounted to 0.285; in assay [19], 0.0322. The z-score in [7] is 0.714; in [9], -2.22 (inactive); in assay [11], 0.973 (inactive); in [12] it was -1.33 (inactive); in assay [13], 0.0501 (inactive); in assay [14], -0.741 (inactive).
In the case of `C[C@H]1C2=C3C(CC[C@H]4C(OCc5ccc(F)cc5C(F)(F)F)OC[C@](C)([C@@H]34)N(C(=O)OC(C)(C)C)C2)C(CO)C1CO` (stereo not given in full), the composite z-score in assay [1] was 0.0803; in [2], 1.12; in assay [3], 0.882; in assay [4] it was 0.944; in assay [5], 0.578; in [6], -1.89. The composite z-score is -0.781 in the assay on Lefty1; 0.608 in assay [8]; 0.24 in [10]; 1.38 in [15]; -0.0214 in assay [16]; 0.28 in the assay with Torsin-1A (Homo sapiens) [17]. The composite z-score in the assay with Torsin-1A (Homo sapiens) [18] is 0.222; in [19], -1.38. The z-score in assay [7] is 1.31; in [9] it was 0.608 (inactive); in assay [11], -2.85 (inactive); in assay [12], 0.36 (inactive); in assay [13], 0.779 (inactive); in assay [14], 0.677 (inactive).
As for `COC(=O)C[C@H]1O[C@]2(C(=O)N(C)c3ccccc32)[C@@H](C)[C@@H]1[Si](C)(C)c1ccc(C)cc1`, the composite z-score worked out at 0.522 in assay [1]; 1.12 in assay [2]; 0.342 in assay [3]; 0.343 in assay [4]; 0.498 in assay [5]; 0.148 in [6]. For the same compound, the composite z-score with Lefty1 was 0.818; in assay [8], 0.255; in assay [10] it was 0.139; in assay [15], 0.0785; in assay [16] it was -0.0403; with Torsin-1A (Homo sapiens) [17], 0.559. Moreover, the composite z-score with Torsin-1A (Homo sapiens) [18] turned out to be 0.346; in [19], 0.763. The z-score in assay [7] was 0.557; in assay [9], -0.507 (inactive); in assay [11] it was -3.88 (inactive); in assay [12], 0.92 (inactive); in [13], 1.31 (inactive); in assay [14], -0.73 (inactive).
Regarding `C=C(CCCC)C(=O)CC[C@@H](OC(=O)c1cccnc1)c1ccccc1OCCO`, the composite z-score in assay [1] is -0.349; in [2] it was -0.107; in [3] it was -0.0523; in [4], 0.48; in assay [5] it was 0.865; in assay [6], 1.34. In addition, the composite z-score in the assay on Lefty1 was 1.56; in assay [8], 0.058; in assay [10], 0.047; in [15] it was -0.368; in assay [16] it was -0.128; in the assay with Torsin-1A (Homo sapiens) [17], 0.417. Further, the composite z-score in the assay with Torsin-1A (Homo sapiens) [18] stood at 0.781; in assay [19], 1.76. Moreover, the z-score in assay [7] was 1.24; in assay [9], -0.511 (inactive); in assay [11] it was -1.55 (inactive); in [12] it was -0.325 (inactive); in assay [13], 4.16 (inactive); in [14] it was 1.04 (inactive).
